Measured values taken from PubChem BioAssay (NCI).
About 83,000 compounds went through this panel and 20% of them were active in at least one assay; those are over-represented in the sample as a whole.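 Percent growth is the endpoint: 0 to 100 indicates growth inhibition (40 means 60% inhibition), 0 means no net growth, and negative values indicate cell death.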 Active and inactive are the calls of the source. How the source made its calls: active means growth percent below 10; inactive means the rest.

Key:
Experiment in all cases: NCI-60 one-dose screen, 48 h (100 = growth as untreated, 0 = no growth, -100 = all killed)
Conditions in all cases: 10 µM unless noted
NCI-H23 lung = tested on: NCI-H23 lung
NCI-H226 lung = tested on: NCI-H226 lung
NCI-H322M lung = tested on: NCI-H322M lung
HOP-62 NSCLC = tested on: HOP-62 NSCLC
NCI-H460 lung = tested on: NCI-H460 lung
HOP-92 NSCLC = tested on: HOP-92 NSCLC
NCI-H522 lung = tested on: NCI-H522 lung
A549/ATCC NSCLC = tested on: A549/ATCC NSCLC
786-0 renal = tested on: 786-0 renal
COLO 205 colon = tested on: COLO 205 colon

Measured: growth

C=CCNc1ccc2c3c(cccc13)C(=O)N(CC=C)C2=O
inactive: NCI-H23 lung 96% | NCI-H226 lung 93.7% | NCI-H322M lung 102% | HOP-62 NSCLC 108% | NCI-H460 lung 99.9% | HOP-92 NSCLC 49.6% | NCI-H522 lung 99.4% | A549/ATCC NSCLC 103% | 786-0 renal 101% | COLO 205 colon 110%

CNC(=O)c1cc(Oc2cccc3nc(NC(=O)Nc4ccc(F)cc4F)ccc23)ccn1
active: HOP-62 NSCLC 0.65% | A549/ATCC NSCLC 8.57% | 786-0 renal -48.7%
inactive: NCI-H23 lung 42.7% | NCI-H226 lung 49.7% | NCI-H322M lung 33% | NCI-H460 lung 13.7% | HOP-92 NSCLC 41.4% | NCI-H522 lung 46% | COLO 205 colon 37.9%

C#CC#CC#CC#CC#CC#CC#CC#CC[C@@H]1OC[C@H](COC(=O)O[C@@H](C(=O)O[C@H]2C[C@@]3(O)[C@@H](OC(=O)c4ccccc4)[C@@H]4[C@]5(OC(C)=O)CO[C@@H]5C[C@H](O)[C@@]4(C)C(=O)[C@H](OC(C)=O)C(=C2C)C3(C)C)[C@@H](NC(=O)c2ccccc2)c2ccccc2)O1
inactive: NCI-H23 lung 34.5% | NCI-H226 lung 57.6% | NCI-H322M lung 35.9% | HOP-62 NSCLC 55% | NCI-H460 lung 10.6% | HOP-92 NSCLC 63.7% | NCI-H522 lung 48.6% | A549/ATCC NSCLC 36.7% | 786-0 renal 72.9% | COLO 205 colon 18.7%

CCOc1ccccc1NC(=O)CCC(=O)OC
inactive: NCI-H23 lung 109% | NCI-H226 lung 101% | NCI-H322M lung 96.5% | HOP-62 NSCLC 94.8% | NCI-H460 lung 108% | HOP-92 NSCLC 110% | NCI-H522 lung 81.9% | A549/ATCC NSCLC 108% | 786-0 renal 91.1% | COLO 205 colon 103%

C(=N\Nc1nnc2n1N=C(c1ccccc1)CS2)/c1ccc(OCc2ccccc2)cc1
inactive: NCI-H23 lung 103% | NCI-H226 lung 88.9% | NCI-H322M lung 107% | HOP-62 NSCLC 110% | NCI-H460 lung 106% | HOP-92 NSCLC 110% | NCI-H522 lung 88.1% | A549/ATCC NSCLC 91.1% | 786-0 renal 110% | COLO 205 colon 112%

Cc1c2cnccc2c(C)c2c1c1cc(C(=O)O)ccc1n2C
inactive: 786-0 renal 22.3%
active: NCI-H23 lung -32.4% | NCI-H226 lung -25.8% | NCI-H322M lung -1.54% | HOP-62 NSCLC -8.17% | NCI-H460 lung 1.58% | HOP-92 NSCLC -3.06% | NCI-H522 lung -47.8% | A549/ATCC NSCLC 8.95% | COLO 205 colon -9.71%

Cc1ccccc1NC(=O)Cn1cc(CN2CCN(c3ccnc4cc(Cl)ccc34)CC2)nn1
inactive: NCI-H23 lung 99.2% | NCI-H226 lung 90.9% | NCI-H322M lung 103% | HOP-62 NSCLC 90.7% | NCI-H460 lung 98.6% | HOP-92 NSCLC 68.5% | NCI-H522 lung 102% | A549/ATCC NSCLC 106% | 786-0 renal 104% | COLO 205 colon 99%

CCOC(=O)C1=C(c2ccccc2)N=C2N(c3ccccc3)N=C(C(C)=O)N2C1c1ccc(Br)cc1 (stereo not given)
inactive: NCI-H23 lung 94.3% | NCI-H226 lung 96.1% | NCI-H322M lung 95.3% | HOP-62 NSCLC 103% | NCI-H460 lung 98% | HOP-92 NSCLC 89.5% | NCI-H522 lung 95.3% | A549/ATCC NSCLC 91.2% | 786-0 renal 100% | COLO 205 colon 124%

Cc1cc(N2CCOCC2)nc(N(CCCNc2ccnc3cc(Cl)ccc23)Cc2ccc3c(c2)OCO3)n1
active: HOP-62 NSCLC -17.6% | NCI-H460 lung -11.5% | HOP-92 NSCLC -25.8% | NCI-H522 lung -66.4% | A549/ATCC NSCLC 2.51% | 786-0 renal -79% | COLO 205 colon -58.5%
inactive: NCI-H23 lung 13.5% | NCI-H226 lung 13.8% | NCI-H322M lung 21.4%

COC(=O)c1ccc(-n2cc(CCCOS(=O)(=O)c3ccc(F)cc3)nn2)cc1
inactive: NCI-H23 lung 98.1% | NCI-H226 lung 97.9% | NCI-H322M lung 102% | HOP-62 NSCLC 106% | NCI-H460 lung 102% | HOP-92 NSCLC 100% | NCI-H522 lung 93.7% | A549/ATCC NSCLC 97% | 786-0 renal 97.1% | COLO 205 colon 107%

O=C1C(Nc2ccc(Br)cc2)=C(I)C(=O)c2ncccc21
active: HOP-92 NSCLC -82.6% | NCI-H522 lung -46.2%
inactive: NCI-H23 lung 10.6% | NCI-H226 lung 87.3% | NCI-H322M lung 84.4% | HOP-62 NSCLC 42.1% | NCI-H460 lung 23.3% | A549/ATCC NSCLC 46.8% | 786-0 renal 44.4% | COLO 205 colon 23.5%

COc1cccc2cc(N(C)c3ncnc4ccccc34)ccc12
active: NCI-H460 lung 4.58% | NCI-H522 lung -9.69% | COLO 205 colon -13.8%
inactive: NCI-H23 lung 15.5% | NCI-H226 lung 46.2% | NCI-H322M lung 48% | HOP-62 NSCLC 23.3% | HOP-92 NSCLC 28.1% | A549/ATCC NSCLC 13.5% | 786-0 renal 29.5%

Cc1ccc(C2(C)NC(=O)N(CC(=O)Nc3cccc(C)c3)C2=O)cc1 (stereo not given)
inactive: NCI-H23 lung 96.5% | NCI-H226 lung 84.5% | NCI-H322M lung 102% | HOP-62 NSCLC 102% | NCI-H460 lung 97.8% | HOP-92 NSCLC 63.8% | NCI-H522 lung 77.2% | A549/ATCC NSCLC 101% | 786-0 renal 104% | COLO 205 colon 116%

O=C1NCCN1/N=C/c1c(Cl)n(Cc2ccc(Cl)cc2)c2ccccc12
inactive: NCI-H23 lung 98.2% | NCI-H226 lung 64.8% | NCI-H322M lung 110% | HOP-62 NSCLC 136% | NCI-H460 lung 41.4% | HOP-92 NSCLC 62.8% | NCI-H522 lung 93.9% | A549/ATCC NSCLC 70% | 786-0 renal 96.5% | COLO 205 colon 75.2%

O=c1c(Cc2ccc(F)cc2)cc(-c2ccccc2)nn1C/C(=N/O)c1ccccc1
inactive: NCI-H23 lung 49% | NCI-H226 lung 57.1% | NCI-H322M lung 70% | HOP-62 NSCLC 62.7% | NCI-H460 lung 37.4% | HOP-92 NSCLC 42.6% | NCI-H522 lung 42.6% | A549/ATCC NSCLC 24.2% | 786-0 renal 69.2% | COLO 205 colon 47.9%

C#CCOc1ccc(C2=NN(C)C3N=C(Cl)c4ncn(C)c4N23)cc1OCC#C (stereo not given)
inactive: NCI-H23 lung 89.7% | NCI-H226 lung 83.4% | NCI-H322M lung 90.2% | HOP-62 NSCLC 95.5% | NCI-H460 lung 105% | HOP-92 NSCLC 79.8% | NCI-H522 lung 87.3% | A549/ATCC NSCLC 104% | 786-0 renal 105% | COLO 205 colon 102%

COc1cc(C2CC(c3cccc(Nc4ccncc4)c3)=Nc3c(N)ncnc3N2)cc(OC)c1OC (stereo not given)
inactive: NCI-H23 lung 95.5% | NCI-H226 lung 89% | NCI-H322M lung 92.2% | HOP-62 NSCLC 86.7% | NCI-H460 lung 95.9% | HOP-92 NSCLC 76% | NCI-H522 lung 82.1% | A549/ATCC NSCLC 84% | 786-0 renal 95.9% | COLO 205 colon 96.6%

N#CC1=C(N)Oc2c(ccc3cccnc23)C1c1ccccc1 (stereo not given)
inactive: NCI-H23 lung 17.7% | NCI-H226 lung 54% | NCI-H322M lung 39.2% | HOP-62 NSCLC 43.2% | NCI-H460 lung 16% | HOP-92 NSCLC 32.3% | NCI-H522 lung 20.3% | A549/ATCC NSCLC 32% | 786-0 renal 35.3%
active: COLO 205 colon 9.2%

COc1cccc(CNc2nnc(C)c(C)n2)c1O
inactive: NCI-H23 lung 96.5% | NCI-H226 lung 89.1% | NCI-H322M lung 108% | HOP-62 NSCLC 95.6% | NCI-H460 lung 102% | HOP-92 NSCLC 81.2% | NCI-H522 lung 90.7% | A549/ATCC NSCLC 93.7% | 786-0 renal 104% | COLO 205 colon 109%

CC1=NC(=S)NC(c2ccccc2)/C1=C1/CC(c2ccccc2O)NN1 (stereo not given)
inactive: NCI-H23 lung 92.5% | NCI-H226 lung 97% | NCI-H322M lung 101% | HOP-62 NSCLC 92.7% | NCI-H460 lung 104% | HOP-92 NSCLC 84.5% | NCI-H522 lung 96.3% | A549/ATCC NSCLC 100% | 786-0 renal 100% | COLO 205 colon 105%

C[C@H]1c2ccccc2CN1CCCOc1cc2c(cc1OCC1CC1)C1(CCCC1)C(N)=N2
active: COLO 205 colon -66.4%
inactive: NCI-H23 lung 67.2% | NCI-H226 lung 53.1% | NCI-H322M lung 89.7% | HOP-62 NSCLC 82% | NCI-H460 lung 38.5% | HOP-92 NSCLC 23.2% | NCI-H522 lung 73.7% | A549/ATCC NSCLC 74.1% | 786-0 renal 56.4%

CN1C(=O)N(C)C2C1NN=c1s/c(=C\c3ccc(F)cc3)c(=O)n12 (stereo not given)
active: NCI-H522 lung 2.08%
inactive: NCI-H23 lung 50.8% | NCI-H226 lung 62.9% | NCI-H322M lung 53.6% | HOP-62 NSCLC 46.7% | NCI-H460 lung 13% | HOP-92 NSCLC 47% | A549/ATCC NSCLC 24.8% | 786-0 renal 40.7% | COLO 205 colon 12.5%

O=C(Nc1ncc(Cc2ccc(Cl)cc2)s1)c1ccc2c(c1)OCCO2
inactive: NCI-H23 lung 37% | NCI-H226 lung 23.5% | NCI-H322M lung 46.8% | HOP-62 NSCLC 26.8% | HOP-92 NSCLC 60.6% | A549/ATCC NSCLC 18% | 786-0 renal 38.7%
active: NCI-H460 lung 8% | NCI-H522 lung 2.46% | COLO 205 colon -13.7%

CC/C(=C(/c1ccc(Cl)cc1)c1ccc(OCCN2CCCCCC2)cc1)c1ccccc1
inactive: NCI-H23 lung 77.5% | NCI-H226 lung 97.6% | NCI-H322M lung 107% | HOP-62 NSCLC 103% | NCI-H460 lung 56.4% | HOP-92 NSCLC 80.3% | NCI-H522 lung 89.6% | A549/ATCC NSCLC 59.5% | 786-0 renal 85.2% | COLO 205 colon 37%

Cc1ccc(Nc2nc(N)nc(N)c2N=O)cc1Cl
inactive: NCI-H23 lung 71.9% | NCI-H226 lung 94.1% | NCI-H322M lung 104% | HOP-62 NSCLC 76% | NCI-H460 lung 102% | HOP-92 NSCLC 63% | NCI-H522 lung 75.4% | A549/ATCC NSCLC 98.3% | 786-0 renal 79.4% | COLO 205 colon 111%

COC(=O)[C@H](C)NC(=O)c1ccc(NC(=O)c2[nH]c(C)c(Cl)c2Cl)c(OCCN)c1
inactive: NCI-H23 lung 106% | NCI-H226 lung 112% | NCI-H322M lung 101% | HOP-62 NSCLC 106% | NCI-H460 lung 105% | HOP-92 NSCLC 101% | NCI-H522 lung 107% | A549/ATCC NSCLC 98.1% | 786-0 renal 98.6% | COLO 205 colon 104%

COc1cccc(C2C(C#N)=C(N)Oc3c2ccc2ccccc32)c1 (stereo not given)
inactive: NCI-H23 lung 28.4% | NCI-H226 lung 47.1% | NCI-H322M lung 41.7% | HOP-62 NSCLC 39.6% | HOP-92 NSCLC 46.5% | A549/ATCC NSCLC 26.2% | 786-0 renal 20.6%
active: NCI-H460 lung 8.32% | NCI-H522 lung 7.11% | COLO 205 colon -41.8%
